Screens deposited in PubChem by National Center for Advancing Translational Sciences (NCATS).
Rows were chosen to be rich in hits. Some 3.2% of all compounds tested hit in one or more screens of this group.
Tau ThT inhib – tau fibrillization inhibition (ThT binding); recombinant tau K18 P301L, heparin-induced fibrillization, ThT fluorescence; Potency, µM (series often up to 57.4 µM), inactives show at the highest dose activity, negative = inhibition, usual class: inhibitors; hit rate 2.1% among 270,000; AID 1460; also: nearly all actives have a fitted effect of over 55% in size
Target sequence (P10636 561-689 P618L limits assumed): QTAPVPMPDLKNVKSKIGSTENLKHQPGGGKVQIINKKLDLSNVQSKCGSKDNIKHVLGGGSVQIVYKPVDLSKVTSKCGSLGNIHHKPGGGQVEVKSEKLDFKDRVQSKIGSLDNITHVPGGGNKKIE
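Heparin-induced (20 uM) aggregation of recombinant human K18 P301L tau, 15 uM unlabeled with 0.24 uM labeled, pH 7 acetate buffer, 6 hr at 37 C with compound. Fibrils quantified by 30 uM ThT fluorescence after 1 hr ambient incubation.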
TRb-SRC2 inh – disrupts binding of human TR beta to SRC2 | P10828 | TRbeta-SRC2 peptide binding, fluorescence polarization; receptor liganded with 1 µM T3 | Potency, µM (highest dose often 106 µM), for the others: at the top dose activity change, negative = inhibition, most hits filed as inhibitors | hit rate 0.065% among 280,000 | AID 1469;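 also: plate controls were bound peptide for no effect and peptide without receptor for full effect; nearly all actives have a fitted effect of over 50% in size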
Target sequence (P10828 whole entry, looked up): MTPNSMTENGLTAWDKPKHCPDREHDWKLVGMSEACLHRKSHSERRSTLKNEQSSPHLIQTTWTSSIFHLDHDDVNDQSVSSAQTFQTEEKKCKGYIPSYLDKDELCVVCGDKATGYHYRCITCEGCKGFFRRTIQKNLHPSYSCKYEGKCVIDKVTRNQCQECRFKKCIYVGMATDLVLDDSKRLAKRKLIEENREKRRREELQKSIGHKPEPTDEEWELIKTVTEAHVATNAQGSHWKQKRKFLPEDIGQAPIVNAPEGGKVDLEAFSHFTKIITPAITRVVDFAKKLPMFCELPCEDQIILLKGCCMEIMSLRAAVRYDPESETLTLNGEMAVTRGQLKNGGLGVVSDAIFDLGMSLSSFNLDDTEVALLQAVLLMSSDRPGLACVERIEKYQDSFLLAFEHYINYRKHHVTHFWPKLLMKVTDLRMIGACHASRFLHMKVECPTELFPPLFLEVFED
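Compounds were added to 0.6 uM TRb ligand-binding domain and 20 nM Texas Red-labeled SRC2 peptide in Tris buffer containing 1 uM T3, incubated 5 hr at ambient temperature, then read by fluorescence polarization.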
Tau FP inhib – tau fibrillization inhibition (FP); P10636; hit rate 0.39% among 280,000; Potency, µM (top dose mostly 57.7 µM), for the others: top-dose activity, negative = inhibition, usual class: inhibitors; K18 P301L tau heparin fibrillization, Alexa594 FP, 6 h; also: nearly all actives have a fitted effect of over 55% in size
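Compound effects on tau fibrillization are measured by Alexa 594 fluorescence polarization (ex 555, em 632 nm). K18 P301L tau is used at 15 uM with 0.24 uM labeled tracer, and 20 uM heparin induces aggregation over 6 hr at 37 C.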
TexasRed fluor – alters Texas Red total fluorescence, flagging assay interference | TRb/SRC2 Texas Red total fluorescence interference | Potency, µM (series often up to 106 µM), for the others: at the top dose fluorescence change, negative = quenching | hit rate 0.29% among 280,000 | AID 1479; active = well fitted curve in either direction with a large enough effect; inconclusive = small, poorly fitted or top-dose-only effect
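Flags fluorescent or light-absorbing compounds by total fluorescence, S + 2P, at 555 nm excitation and 632 nm emission. Mixture: 20 nM Texas Red SRC2 peptide, 0.6 uM human TRb LBD, 1 uM T3, 5% DMSO; compound exposure 5 h at ambient temperature.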
RGS12 GoLoco inh – RGS12 GoLoco-Gai1 interaction inhibition; AID 880; Gai1:RGS12 GoLoco peptide FP, rhodamine, 10 min; Potency, µM (doses to about 61.6 µM), without a hit: at the highest dose activity, negative = inhibition, hits mostly inhibitors; hit rate 0.44% among 230,000; P63096; active = well fitted inhibition curve with a large enough effect, not every such curve was filed as active; inactive = no such curve, though single readings can be large or run the other way; also: nearly all actives have a fitted effect of over 30% in size
Tau fluor cs – counter-screen for tau fibril formation inhibitors. AID 1463. Potency, µM (highest dose often 57.7 µM), for inactives: top-dose activity change, negative = decrease. tau K18 P301L (four-repeat tau fragment) Alexa594 fluorescence, heparin fibrillization. hit rate 0.93% among 280,000; also: nearly all actives have a fitted effect of over 55% in size
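Human K18 P301L tau (15 uM unlabeled plus 0.24 uM Alexa 594-labeled, final) in 100 mM sodium acetate pH 7 was mixed with compound and 20 uM heparin and incubated 6 hr at 37 C.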
Numbers without * were called inactive; i = inactive; ? = inconclusive; / = no result shown; [ ] = dose if it differs, or a comment. Unless noted, calls follow the shape of the dose curve; as a rule, active = well fitted curve in the direction sought with a large enough effect; inconclusive = small, poorly fitted or top-dose-only effect, or another doubt; inactive = no such curve, though single readings can be large; an effect the other way counts as inactive or inconclusive. Unless noted, % is scaled to controls: 0 for no effect and ±100 for the full control effect; potency is read from the fitted curve at half-maximal effect.

SMILES | Tau ThT inhib | TRb-SRC2 inh | Tau FP inhib | TexasRed fluor | RGS12 GoLoco inh | Tau fluor cs
CC(=O)/C=C/C1C(C)=CCCC1(C)C (stereo unspecified) | / | -1%[201 µM] | / | 0%[201 µM] | / | /
CCC1CN(C(=O)N2CCC(C(=O)NCCCc3ccccc3)CC2)c2ccccc2O1 (stereo unspecified) | -19% | 0% | 13% | -1% | / | 8.9µM*[quencher]
Cc1ccc(C(=O)NN2C(=O)/C(=C/c3cccn3C)SC2=S)cc1 | 5µM* | -1% | 0% | 0% | 10% | ?
CCC(=O)Nc1ccc(/C=C(\C(C)=O)C(=O)c2ccccc2)cc1 | -20% | 5% | 3% | -6% | -3% | -5%
N#CNC(N)=Nc1ccc(Cl)cc1 | / | / | / | / | 165%[14.2 µM] | /
NC(=S)N/N=C\c1c[nH]c2ccccc12 | / | / | / | / | 7%[14.2 µM] | /
CCCCCCCCCCCCC/C=C/C(O)C(COP(=O)(O)OCCN)NC(=O)CCCCCCCCCCCCCCCCC (stereo unspecified) | / | -5% | / | -3% | / | /
Cc1ccccc1NC(=O)COC(=O)c1ccc(S(C)(=O)=O)c([N+](=O)[O-])c1 | 13µM* | -9% | -2% | -6% | -4% | ?
CC(=O)Oc1c(C)cc(O)c2ccccc12 | 25µM* | -1% | ? | -2% | 7% | ?
CC(=O)Nc1sc(N/N=C\c2ccc(O)cc2)nc1-c1cccs1 | 14µM* | 2% | -9% | 0% | 3% | ?
C=CCSc1nc2sc3c(c2c(=O)n1CC)CCc1ccccc1-3 | 11µM* | -6% | 16µM* | -8% | -40% | -16%
O=C1CCC/C1=C/Nc1ccc(Cl)cc1 | -13% | 4% | 10% | -2% | -5% | -12%
CC(=O)Nc1ccc(S(=O)(=O)Oc2ccc3c(c2)C(C)=CC(C)(C)N3)cc1 | ? | 2% | ? | -1% | -2% | 14µM*[quencher]
COC(=O)c1cc2oc3ccccc3c2n1Cc1nc(-c2ccccc2C)oc1C | -4% | -11% | -5% | 20µM*[quencher] | / | -6%
Nc1ccc2oc3ccc(N)cc3c(=O)c2c1 | 14µM* | 8% | 4% | -8% | -8% | -20%
CCn1cc(S(=O)(=O)c2ccccc2)c(=O)c2cc(F)c(N3CCN(c4ccccc4)CC3)cc21 | 8% | ? | -5% | 56µM*[quencher] | / | 1%
C/C(=N\NC(=O)CC#N)c1cc2ccccc2oc1=O | -3% | 9% | -5% | -3% | -7% | -7%
C(=Nc1ccc(N2CCOCC2)cc1)c1c[nH]c2ccccc12 | 25µM* | ? | -10% | -2% | -4% | ?
CCCCCCCOC(=O)c1ccccc1C(=O)OCCCCCCC | / | 2%[201 µM] | / | -6%[201 µM] | / | /
COc1cccc(C2=Nn3c(nnc3-c3cc(OC)cc(OC)c3)SC2)c1 | / | -5% | / | -1% | / | /
COCCN(CCOC)c1nc(C)nc2c1nc(-c1ccccc1)n2CCCN(C)C | -1% | -2% | 3% | -2% | -2% | -5%
CC1=C/C(=C/N(C)c2ccccc2)C(=O)S1 | 20µM* | -8% | ? | 4% | 14% | -23%
O=C(Nc1ccc(F)cc1)Nc1ccccc1N1CCCCC1 | -6% | 0% | 5% | -1% | 0% | -26%
COc1ccc(-c2csc(Nc3ncccc3C)n2)cc1 | -7% | -18% | -4% | -2% | 1% | -2%
C/C(=C\C(C)CC(C)CC(C)C)C1CC(=O)OC1=O (stereo unspecified) | / | 1%[201 µM] | / | -4%[201 µM] | / | /
SMILES | Tau ThT inhib | TRb-SRC2 inh | Tau FP inhib | TexasRed fluor | RGS12 GoLoco inh | Tau fluor cs
COC(=O)c1ccc2c(c1)C(C)(C)C(/C=C/c1ccccc1O)=[N+]2C | 10µM* | 20µM* | ? | 20µM*[fluorescent] | i | 25µM*[fluorescent]
COC(C)(C)CCCC(C)C/C=C/C(C)=C/C(=O)O (stereo unspecified) | 3% | -4% | -4% | -2% | -5% | -3%
O=[N+]([O-])c1cccc(NC(=S)NCCc2ccccc2)c1 | 0% | -19%[53 µM] | -3% | 316µM*[quencher] | -9% | -4%
C[C@H](CCC(=O)NCC(=O)O)C1CC[C@H]2C3CC[C@@H]4C[C@H](O)CC[C@]4(C)C3C[C@H](O)[C@]12C (stereo partly specified) | -3% | -7% | -1% | -1% | 4% | 0%
COC(=O)N/N=C\c1cccc(OC(=O)c2cccs2)c1 | -13% | -6% | -13% | -1% | 0% | -16%
CCCCC/C=C\C/C=C\C/C=C\CCCCC(=O)NCCCC(=O)O | -11% | 4% | -3% | 0% | 0% | -15%
Cc1sc(NC(=O)c2oc3ccccc3c2C)c(C#N)c1C | -12% | 1% | 1% | 2% | 18% | -7%
O=C(Nc1ccc2snnc2c1)Nc1cccc2ccccc12 | 0% | 1% | 25µM* | -4% | 3% | 7.9µM*[quencher]
OCC1OC(/C=C\c2ccccc2)C=CC1Oc1ccc2c(c1)OCO2 (stereo unspecified) | ? | 8%[11.2 µM] | 10%[11.6 µM] | 1%[11.2 µM] | / | -28%[11.6 µM]
CC(/C=C\C=C\c1ccccc1)=N\NC(=O)c1cncc(Br)c1 | 10µM* | 3% | 3% | 0% | 29% | -14%
Cc1cccc(C2=NN(c3ccccc3)[C@H](CO)[C@H]2c2ccc(Cl)cc2)c1 | ? | 8% | ? | 3% | 3%[88.7 µM] | 11µM*[quencher]
Cc1sc(NC(=O)c2sc3nc4c(C)cccc4cc3c2N)c(C#N)c1C | 16µM* | -5% | -8% | -5% | 116% | ?
C[C@H](NC(=O)[C@@H](N)Cc1ccc(O)cc1)C(=O)NCC(=O)N[C@H]1CSSC[C@@H](C(=O)O)NC(=O)[C@H](CO)NC(=O)[C@H]([C@@H](C)O)NC(=O)[C@H](Cc2ccccc2)NC(=O)[C@H]([C@@H](C)O)NC(=O)[C@H](CCCCN)NC(=O)[C@@H](Cc2c[nH]c3ccccc23)NC(=O)[C@H](Cc2ccccc2)NC(=O)[C@H](Cc2ccccc2)NC(=O)[C@H](CC(N)=O)NC(=O)[C@H](CCCCN)NC1=O | / | 1% | / | -3% | / | /
Nn1cnnc1N/N=C/c1cc(Br)cc(Br)c1O | 14µM* | -7% | -10% | 1% | 10% | ?
Cc1ccc(NC(=O)Nc2ccc3snnc3c2)cc1C | 3% | 2% | ? | 0% | / | ?
Cc1ccc(/C=N/Nc2nc3ccccc3[nH]2)s1 | 7.9µM* | 3% | ? | -21% | 14% | ?
CN(C)CCC[C@@H]1c2ccccc2Oc2ccc(C(F)(F)F)cc21 | / | / | / | / | 5%[14.2 µM] | /
COc1ccc(OC)c(Nc2nc(-c3ccc(C)cc3)nc3ccccc23)c1 | 1% | 5% | -13% | -2% | / | ?
CC1=C(CCC(=O)O)c2cc3nc(cc4[nH]c(cc5[nH]c(cc1n2)c(C)c5C(C)O)c(C)c4C(C)O)C(C)=C3CCC(=O)O (stereo unspecified) | ? | 35µM* | ? | 45µM*[fluorescent] | 13µM* | -23%
